Compound activity deposited in PubChem by several laboratories.
TRPM1 prom inh = inhibitors of MITF-dependent TRPM1 promoter reporter, primary screen, cell-based, SK-MEL-5, single point, luciferase; SK-MEL-5 TRPM1 promoter luciferase, 24 h; AID 488899, 2010; 0.83% of 330,000 active; inhibition, % at 12.5 µM;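 active means mean inhibition across replicates of 60% or more, whatever share of single replicates reaches that level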
LMP1 NFkB inh = EBV LMP1-driven NF-kappaB luciferase reporter inhibitors, primary screen, cell-based, luminescence, single point; LMP1-induced NF-kappaB luciferase reporter cells; inhibition, % at 12.5 µM; 0.69% of 350,000 active; in the data active means inhibition above about 41%
TROY signal inh = inhibitors of TROY-driven NF-kB signaling, primary screen, Q293 LMP1-TROYcd cells, NF-kB luciferase, uHTS; Q293 LMP1-TROYcd NF-kB luciferase reporter, 4 h; inhibition, % at 10 µM; 0.98% of 360,000 active; AID 1347056, 2019;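 active means compounds whose plate-normalised and pattern-corrected inhibition of the luciferase reporter signal at the single screening dose is 50% or more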
MITF TRPM1 HTS = activators of MITF-driven TRPM1 promoter reporter, primary screen, cell-based, SK-MEL-5, luciferase, single point; activation, % at 12.5 µM; 0.75% of 300,000 active; SK-MEL-5 TRPM1-promoter luciferase, 24 h; % of positive control, neutral wells = 0;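 active means mean activation of at least 80% with every replicate also reaching 80%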
LGR2 inh = inhibitors of bursicon-induced LGR2 CRE-luciferase signal, primary screen, cell-based, HEK293, CRE-luciferase reporter, bursicon stimulation. AID 720647, 2013. bursicon-stimulated, 4 h. 0.35% of 380,000 active. inhibition, % at 9.99 µM;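 active means drop in luminescence signal, shown as inhibition above about 50% in the replicate tests, limit read from the data, passing the limit was not always enough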;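 further: agonist challenge used bursicon conditioned medium at about half maximal strength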
TWEAK-Fn14 inh = inhibitors of TWEAK-Fn14 signaling, primary screen, luciferase reporter cells, uHTS; TWEAK-stimulated Fn14 reporter cells, luciferase luminescence, 8 h; inhibition, % at 10 µM; 2% of 360,000 active; in the data active means inhibition above about 50%
Numbers stand for hits; i = inactive; ? = inconclusive; nt = no result shown. Sampled rows, rich in hits. Any-hit rate of the full collection: about 3%.

SMILES	TRPM1 prom inh	LMP1 NFkB inh	TROY signal inh	MITF TRPM1 HTS	LGR2 inh	TWEAK-Fn14 inh
COc1ccc2cc1Oc1ccc(cc1)C[C@H]1c3c(cc4c(c3Oc3cc5c(cc3OC)CCN(C)[C@@H]5C2)OCO4)CCN1C	63	i	i	i	i	i
O=C(Nc1ccc(Nc2ccccc2)cc1)c1ccc(Cl)cc1	i	i	i	i	i	i
Brc1ccc(OCc2nc3ccccc3[nH]2)cc1	i	i	i	100	i	i
N#Cc1cc2c(nc1SCC(=O)N1CCOCC1)CCCCC2	i	i	81	i	nt	95
O=c1[nH]c(-c2ccc(O)cc2)nc2scc(-c3cccs3)c12	i	i	i	114	i	i
Cc1cccc(C)c1OCC(=O)Nn1c(C)nc2ccccc2c1=O	i	i	nt	i	nt	78
Cc1c(N=Cc2nc3ccccc3n2C)c(=O)n(-c2ccccc2)n1C	i	i	64.0	nt	i	62.1
O=C(Nc1ccc(Nc2ccccc2)cc1)c1cc([N+](=O)[O-])ccc1Cl	i	i	i	nt	i	i
CO[C@@H]1CN(C)C(=O)c2ccc(NS(=O)(=O)c3cccc(C)c3)cc2OC[C@@H](C)N(Cc2cc(F)ccc2F)C[C@H]1C	nt	nt	nt	nt	i	nt
CC(C)NC(=O)N(C)C[C@H]1Oc2ccc(NC(=O)NC3CCCCC3)cc2CC(=O)N([C@H](C)CO)C[C@@H]1C	nt	nt	nt	nt	i	nt
COc1ccc(Cc2nnc(SCc3ccc([N+](=O)[O-])cc3)o2)cc1	i	i	i	i	i	65
C[C@@H]1CN([C@H](C)CO)C(=O)c2cc(NC(=O)Cc3ccccc3)ccc2O[C@@H]1CN(C)C(=O)Nc1ccccc1	nt	nt	nt	nt	i	nt
c1ccc(-c2cnnc(N3CCCCC3)n2)cc1	i	i	i	86	nt	i
O=c1c2c3c(sc2nc2n1N=C(c1cccs1)CS2)CCCC3	i	i	i	135	nt	i
COc1ccc(-c2ccc3n(c2=O)C[C@H]2[C@H](CO)[C@@H](C(=O)N4CCOCC4)[C@@H]3N2C)cc1	nt	nt	nt	nt	i	nt
CCCc1nc2ccccc2c(C(=O)OCC(=O)Nc2ccc(S(=O)(=O)N3CCOCC3)cc2)c1CC	i	i	78	nt	nt	i
Cc1ccccc1NC(=O)CCN1C(=O)CSC1=O	i	i	i	i	nt	i
CCCN(C)C[C@H]1Oc2ncc(-c3ccccc3F)cc2C(=O)N([C@@H](C)CO)C[C@H]1C	nt	nt	nt	nt	i	nt
N#Cc1cc2cc3c(cc2nc1SCC(=O)N1CCCC1)OCCO3	i	i	51	87	nt	i
O=C(N/N=C/c1ccccn1)c1cc(-c2ccc(Br)cc2)nc2ccccc12	66	i	i	i	i	100
CCC(C)Sc1ccc(-c2nc3cnccn3c2NC2CCCCC2)cc1 (centres undefined)	i	i	i	i	i	i
Cc1nnc(NC(=O)c2sc3ccccc3c2Cl)s1	i	i	i	i	nt	i
Cc1cccc(OCC(=O)NC(=S)N2CCCc3ccccc32)c1	i	i	i	i	i	56.3
O=C(NCCc1ccccc1)c1ccc(Cl)c(S(=O)(=O)N2CCCC2)c1	i	i	i	i	nt	i
C[C@@H]1CCCCO[C@@H](CN(C)C(=O)Nc2ccccc2)[C@@H](C)CN([C@H](C)CO)C(=O)c2cc(NC(=O)Nc3ccc4c(c3)OCO4)ccc2O1	nt	nt	nt	nt	i	nt
Cc1cc(C(=O)CN2C(=O)C(=O)N(Cc3ccccc3)C2=O)c(C)n1-c1ccc2c(c1)OCCO2	i	i	i	i	?	51.2
CCCNC(=O)Nc1ccc2c(c1)C(=O)N(C)C[C@H](OC)[C@H](C)CN(CCC)[C@@H](C)CO2	nt	nt	nt	nt	i	nt
COc1ccc([N+](=O)[O-])c(S(=O)(=O)c2ccc(Cl)cc2)n1	70.6	61.9	65.7	nt	96.9	97.2
O=C(CCc1ccccc1O)N/N=C/c1ccc(Sc2cccc3cccnc23)o1	i	i	i	nt	nt	109
C[C@@H]1CN([C@@H](C)CO)C(=O)Cc2cc(NC(=O)Cn3cnnn3)ccc2O[C@@H]1CN(C)S(=O)(=O)c1ccc(F)cc1	nt	nt	nt	nt	i	nt
